Compounds without any hit were thinned out: in the full panel of roughly 83,000, 20% have a hit.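 Method: cells in 96-well plates; compound added at one concentration; 48 h incubation; percent growth measured; values under 10 scored active.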 The source made the active and inactive calls.

The assay concerns MDA-MB-468 breast. Put plainly: NCI-60 one-dose screen, 48 h (100 = growth as untreated, 0 = no growth, -100 = all killed). As to conditions: 10 µM unless noted.
`COc1cc2c(cc1-c1c(C)noc1C)ncc1nc(C3CCC(F)(F)CC3)n([C@@H](C)COC(F)F)c12`: the growth is 39.3% (inactive).

Turning to `COc1cc(NC(C)CCCNC(C)C)c2ncccc2c1OC` (stereo not given), the growth was 32.8% (inactive).

For `CS(=O)(=O)OCC(COS(C)(=O)=O)C(c1ccccc1)c1ccccc1`, the growth is 102% (inactive).

`NC1=NC(=O)C(c2ccccc2)(c2ccccc2)S1`: the growth was 111% (inactive).

Regarding `CCCCCCCn1cc2c(NCCc3ccccc3)ncnc2n1`, the growth is 105% (inactive).

For `c1ccc(Cn2cc(-c3nc4ccccc4s3)c3cccnc32)cc1`, the growth was 99.4% (inactive).

As for `CCOC(=O)C1(Cc2ccccc2)CCN(Cc2cccc(OC)c2O)CC1`, the growth was -9.39% (active).

Regarding `COc1ccc(C(=O)/C=C/c2cc(-c3cc(OC)c(OC)c(OC)c3)n[nH]2)cc1OC`, the growth was -94.6% (active).

As to `COc1cc(/C=C/c2cc(/C=C/c3ccc(O)c(OC)c3)n(C(=O)c3ccccc3Br)n2)ccc1O`, the growth is 2.97% (active).

As for `C=C1CCC[C@]2(C)CCC[C@H](C)[C@@H](OC(C)=O)[C@@H]3OC(=O)C(=C)[C@@H]3C[C@H]1O2`, the growth is 31.8% (inactive).

Take `O=C(C[C@]1(O)C(=O)Nc2ccccc21)c1cccc(C(F)(F)F)c1`: the growth was 83.9% (inactive).

For the molecule `O=C(CSc1ncc(-c2ccccc2)n1-c1ccccc1)Nc1ccc(-c2nc3ccccc3s2)cc1`, the growth was 15.4% (inactive).

In the case of `COc1cc(C(=O)/C=C/c2ccc(OCCCCCC[P+](c3ccccc3)(c3ccccc3)c3ccccc3)cc2)cc(OC)c1OC`, the growth is -58.6% (active).

As to `Nc1ncnc2c1c(-c1cccc(OCc3ccccc3)c1)cn2C1CC(CN2CCC2)C1` (stereo not given), the growth is -12.3% (active).

Take `O=C1C=CC(=O)N1c1ccccc1N1C(=O)C=CC1=O`: the growth is 104% (inactive).

For the molecule `COc1ccccc1OCC(=O)N1CCCCCC1`, the growth was 97.1% (inactive).

As for `Nc1ccc(-c2cc3c(Nc4ccc(OCc5cccc(F)c5)c(Cl)c4)ncnc3s2)cc1`, the growth is 14.2% (inactive).

Take `C=C(C)[C@@H]1CC[C@]2(C#N)CC[C@]3(C)[C@H](CC[C@@H]4[C@@]5(C)CCCNC(C)(C)[C@@H]5CC[C@]43C)[C@@H]12`: the growth was 19.3% (inactive).

In the case of `COC(=O)C(Cc1ccccc1)NS(=O)(=O)/N=C1\NC(=O)NC1=C(Cl)Cl` (stereo not given), the growth is 16.3% (inactive).

`OCc1cccnc1`: the growth was 102% (inactive).

As for `CC(=O)CC/C=C(\C)[C@H](O)[C@H](C)C(=O)O[C@H]1C[C@H](C)C=C2C=C[C@@]3(C)O[C@@H](O)CC(=O)[C@]3(C)[C@H]21`, the growth was -65.4% (active).

As to `COc1ccc(-c2cnc3ccccc3n2)cc1`, the growth was 99.7% (inactive).

Consider `COc1cc(C2NC(c3cc(OC)c(OC)c(OC)c3)C(C#N)(C#N)C2(C#N)C#N)cc(OC)c1OC` (stereo not given), for which the growth is 93.2% (inactive).

Turning to `CCC1OC(OC)C=CC1=O` (stereo not given), the growth is 100% (inactive).

Regarding `CC[C@@H](C(=O)[C@@H](C)[C@@H](O)[C@H](C)[C@@H]1O[C@@H]([C@@H](CC)C(=O)ONC(=O)c2ccccc2O)CC[C@@H]1C)C1O[C@]2(C=CC(=O)[C@]3(CC[C@@](C)([C@H]4CC[C@](O)(CC)[C@H](C)O4)O3)O2)[C@H](C)C[C@@H]1C` (stereo not given in full), the growth is 16.4% (inactive).

With `CCC(=C(c1ccc(OCCN(CC)CC)cc1)c1ccc(OCCN(CC)CC)cc1)c1ccc(Cl)cc1`, the growth was -79.1% (active).

As for `C=C1C(=O)O[C@H]2[C@H]1CC/C(COC(=O)NCc1ccccc1OC)=C\CC[C@@]1(C)O[C@@H]21`, the growth is 42.2% (inactive).

Regarding `Cc1ccc(C(SCC(N)C(=O)O)(c2ccccc2)c2ccc(C)cc2)cc1` (stereo not given), the growth was -1.71% (active).

Consider `CC(C)CSc1nc(NN)c(C#N)c(-c2ccc(F)cc2)n1`, for which the growth is 85.2% (inactive).

As to `O=C(/C=C/c1ccc(F)cc1)Nc1cccc2cccnc12`, the growth is -19.1% (active).

In the case of `CCCCc1ccc2nc(NC(=O)OC)[nH]c2c1`, the growth is 22.3% (inactive).

Regarding `O=C1C(N2CCOCC2)=Cc2cccc3cccc1c23`, the growth is 72% (inactive).

As to `CCN(CC)CCCNc1nccc2ccc(Cl)cc12`, the growth was 97.5% (inactive).

Consider `CC1CCNC(C)C1` (stereo not given), for which the growth was 99.2% (inactive).

As to `COc1ccc(-c2cc(-c3cc(OC)c(OC)c(OC)c3)c(C#N)c(=O)n2CCCCC(=O)NO)cc1`, the growth was 72.3% (inactive).

Turning to `COC1=CC(c2ccc[nH]2)=N/C1=C\c1[nH]c(C)c(C)c1CCC(=O)OCc1ccccc1`, the growth is 15.6% (inactive).

For `Cc1nc(Cl)c2c(n1)N(C)c1ccc(Cl)cc1C(C)C2` (stereo not given), the growth was 67.1% (inactive).

Consider `COc1cc(-c2nc(SCC(=O)Nc3ccc(C(C)=O)cc3)[nH]c(=O)c2C#N)cc(OC)c1OC`, for which the growth was -12.8% (active).

In the case of `Cc1cnc(C(=O)Nc2nc3ccc(S(=O)(=O)Nc4ccc(C(C)(C)C)cc4)cc3[nH]2)cn1`, the growth is -11.4% (active).

On to `NC(=O)c1c(Nc2ccccc2)nn2cc(-c3nc4ccccc4s3)c(N)nc12`, for which the growth was 101% (inactive).
